Reference: PubChem BioAssay (NCI)
This is part of a sample that, as a whole, favours compounds with a hit. Of some 79,000 tested, about 15% had one in any assay. A number with no mark means an inactive call. Active and inactive are the calls of the source. No stated cut-off is given here; in the data, active means growth inhibition above about 70%; inactive means the rest.

Assay: NCI Yeast Anticancer Drug Screen. Data for the mec2-1 strain (AID 157)
Conditions: S. cerevisiae mec2-1 strain, at 50.0 µM, active compounds read high
Outline: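 Yeast mec2-1 mutant treated with compound. Readout: growth inhibition vs vehicle controls.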

| SMILES | growth inhibition |
| --- | --- |
| CC(NC1=CC(=O)c2cccnc2C1=O)C(O)c1ccccc1 (stereo not given) | 80.8% (active) |
| CC(Oc1ccccc1)C(O)(c1ccc(N(C)C)cc1)c1ccc(N(C)C)cc1 (stereo not given) | -5.9% |
| Cc1cc2c3ccccc3n(C)c2c2c1C(=O)c1ccccc1C2=O | 28% |
| O=C(NNC(=O)c1ccc2ccccc2c1)c1ccc(Cl)c(Cl)c1 | -23.3% |
| COc1nc(NC2OC(CO)C(O)C(O)C2O)c(/C=N/O)c(=O)n1C (stereo not given) | 2.25% |
| COCCCNC(=O)C1C(=O)C(=O)N(CCCOC)C1=O (stereo not given) | -3.45% |
| O=C(N=Nc1c(O)[nH]c2c(Cl)cc(Cl)cc12)C(=O)Nc1cccc(C(F)(F)F)c1 | -14% |
| CC(=O)CC(O)(C(F)(F)Cl)C(F)(Cl)Cl (stereo not given) | -47.7% |
| Cc1ccc(N=Cc2ccc(C(N)=S)cc2)cc1 | 21.3% |
| O=C(O)C1CCCN1Cc1ccc2c(c1)OCO2 (stereo not given) | -19.6% |
| C[N+](C)(C)c1cc[c]([Sn]([c]2ccc([N+](C)(C)C)cc2)([c]2ccc([N+](C)(C)C)cc2)[c]2ccc([N+](C)(C)C)cc2)cc1 | -5.75% |
| O=C(Cl)c1c(F)c(F)c(F)c(F)c1F | -26.1% |
| Cc1cn(C2CC(O)C(CO)C2C)c(=O)[nH]c1=O (stereo not given) | -11.8% |
| CCCCOc1cc(C(=O)O)ccc1[N+](=O)[O-] | -19.4% |
| O=C(O)C(Cc1ccccc1)NS(=O)(=O)Cc1ccccc1 (stereo not given) | -8.45% |
| CC(C)CC(NC(=O)c1cc([N+](=O)[O-])cc([N+](=O)[O-])c1)C(=O)O (stereo not given) | -2.7% |
| COC(=O)c1cc(=O)n(C)[nH]1 | 4.7% |
| CCN(CC)Cc1cc(N=Nc2ccc(-c3ccc(N)c(OC)c3)cc2OC)c2ccccc2c1O | 4.35% |
| COC(=O)NC1=Nc2ccccc2N(C(=O)Oc2ccccc2)S1 | 0.6% |
| CC(=O)OC1CCC2(C)C(=CCC3C2CCC2(C)/C(=N\NS(=O)(=O)c4ccc(C)cc4)CCC32)C1 (stereo not given) | 28.6% |

| SMILES | growth inhibition |
| --- | --- |
| COc1ccc(/C=C2\N=C(c3ccc([N+](=O)[O-])cc3)OC2=O)cc1Br | 21.6% |
| CCN(CC)CCC(=O)O | -19.4% |
| CS(=O)(=O)N1CC(CCl)c2ccc(NO)cc21 (stereo not given) | 27.9% |
| CCSCC(C)C(=O)OC (stereo not given) | -0.4% |
| COc1ccc(C(CC(=O)O)c2cc3c(cc2OC)OCO3)cc1 (stereo not given) | -9.85% |
| C[OH2+].[Cl][Cu+].[Cl][Cu+].[NH-]CCC([OH2+])CC[NH-] | -12.2% |
| O=C(Nc1ccc(F)cc1)c1cc2c(cc1Cl)Sc1nccn1S2(=O)=O | -4% |
| CC(C)(CCC(=O)O)CCC(=O)O | 17.6% |
| COc1cc(/C=C/C=C2\CCC/C(=C\C=C\c3ccc(O)c(OC)c3)C2=O)ccc1O | -0.05% |
| CCOC(=O)/C(C#N)=C/Nc1[nH]c(=O)c(C#N)c(-c2ccc(Cl)cc2)c1SC | 5.8% |
| C[C@H]1C[C@](C)(CO)Oc2oc3ccccc3c(=O)c21 | 10.3% |
| CCC1(C(=O)O)NC(=O)NC1=O (stereo not given) | -11.6% |
| C=C1CC2(CCC3C4CC=C5CC(O)CCC5(C)C4CCC32C)OC1=O (stereo not given) | 11.7% |
| Nc1nc(Cc2ccccc2)cs1 | 24.7% |
| O=[N+]([O-])c1cc([N+](=O)[O-])c(/C=C/c2ccccc2Cl)cc1/C=C/c1ccccc1Cl | 13.4% |
| CC(=O)Oc1cccc2c1C(=O)C1CC(O)C3(C=O)OC(C)(C)OC2(C)C13 (stereo not given) | -2.6% |
| C#CC(C)(CC)OC(C)=O (stereo not given) | -16.4% |
| O=C1NC(=O)C(=CN2C(=O)/C(=C/c3ccc(O)cc3)SC2=S)C(=O)N1 | -5.7% |
| O=C(c1ccccc1)c1cc[n+]([O-])cc1 | -11.8% |
| COc1c(NC(=O)c2ccc(C(=O)Nc3cccc([N+](=O)[O-])c3OC)cc2)cccc1[N+](=O)[O-] | -6.1% |

Assay: NCI Yeast Anticancer Drug Screen. Data for the sgs1 mgt1 strain (AID 161);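 further: 0% = growth of cultures given vehicle only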
Conditions: S. cerevisiae sgs1 mgt1 strain, at 50.0 µM, active compounds read high
Outline: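 Mutant yeast exposed to compound; growth scored against vehicle-only wells.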

| SMILES | growth inhibition |
| --- | --- |
| CC(NC1=CC(=O)c2cccnc2C1=O)C(O)c1ccccc1 (stereo not given) | 72.1% (active) |
| CC(Oc1ccccc1)C(O)(c1ccc(N(C)C)cc1)c1ccc(N(C)C)cc1 (stereo not given) | 9.3% |
| Cc1cc2c3ccccc3n(C)c2c2c1C(=O)c1ccccc1C2=O | 3.3% |
| O=C(NNC(=O)c1ccc2ccccc2c1)c1ccc(Cl)c(Cl)c1 | -2.65% |
| COc1nc(NC2OC(CO)C(O)C(O)C2O)c(/C=N/O)c(=O)n1C (stereo not given) | -6.35% |
| COCCCNC(=O)C1C(=O)C(=O)N(CCCOC)C1=O (stereo not given) | -15.8% |
| O=C(N=Nc1c(O)[nH]c2c(Cl)cc(Cl)cc12)C(=O)Nc1cccc(C(F)(F)F)c1 | -24.6% |
| CC(=O)CC(O)(C(F)(F)Cl)C(F)(Cl)Cl (stereo not given) | -42.8% |
| Cc1ccc(N=Cc2ccc(C(N)=S)cc2)cc1 | 1.45% |
| O=C(O)C1CCCN1Cc1ccc2c(c1)OCO2 (stereo not given) | -34% |
| C[N+](C)(C)c1cc[c]([Sn]([c]2ccc([N+](C)(C)C)cc2)([c]2ccc([N+](C)(C)C)cc2)[c]2ccc([N+](C)(C)C)cc2)cc1 | 20.2% |
| O=C(Cl)c1c(F)c(F)c(F)c(F)c1F | -7.4% |
| Cc1cn(C2CC(O)C(CO)C2C)c(=O)[nH]c1=O (stereo not given) | -17.2% |
| CCCCOc1cc(C(=O)O)ccc1[N+](=O)[O-] | -10.3% |
| O=C(O)C(Cc1ccccc1)NS(=O)(=O)Cc1ccccc1 (stereo not given) | -4.5% |
| CC(C)CC(NC(=O)c1cc([N+](=O)[O-])cc([N+](=O)[O-])c1)C(=O)O (stereo not given) | 16.1% |
| COC(=O)c1cc(=O)n(C)[nH]1 | 0.75% |
| CCN(CC)Cc1cc(N=Nc2ccc(-c3ccc(N)c(OC)c3)cc2OC)c2ccccc2c1O | 18.6% |
| COC(=O)NC1=Nc2ccccc2N(C(=O)Oc2ccccc2)S1 | 26.4% |
| CC(=O)OC1CCC2(C)C(=CCC3C2CCC2(C)/C(=N\NS(=O)(=O)c4ccc(C)cc4)CCC32)C1 (stereo not given) | 43.3% |

| SMILES | growth inhibition |
| --- | --- |
| COc1ccc(/C=C2\N=C(c3ccc([N+](=O)[O-])cc3)OC2=O)cc1Br | 27.5% |
| CCN(CC)CCC(=O)O | -7% |
| CS(=O)(=O)N1CC(CCl)c2ccc(NO)cc21 (stereo not given) | 24.9% |
| CCSCC(C)C(=O)OC (stereo not given) | -14.3% |
| COc1ccc(C(CC(=O)O)c2cc3c(cc2OC)OCO3)cc1 (stereo not given) | 3.8% |
| C[OH2+].[Cl][Cu+].[Cl][Cu+].[NH-]CCC([OH2+])CC[NH-] | -14.4% |
| O=C(Nc1ccc(F)cc1)c1cc2c(cc1Cl)Sc1nccn1S2(=O)=O | -8.8% |
| CC(C)(CCC(=O)O)CCC(=O)O | 15.8% |
| COc1cc(/C=C/C=C2\CCC/C(=C\C=C\c3ccc(O)c(OC)c3)C2=O)ccc1O | 11.2% |
| CCOC(=O)/C(C#N)=C/Nc1[nH]c(=O)c(C#N)c(-c2ccc(Cl)cc2)c1SC | -9.35% |
| C[C@H]1C[C@](C)(CO)Oc2oc3ccccc3c(=O)c21 | 17.4% |
| CCC1(C(=O)O)NC(=O)NC1=O (stereo not given) | -12.3% |
| C=C1CC2(CCC3C4CC=C5CC(O)CCC5(C)C4CCC32C)OC1=O (stereo not given) | 6.45% |
| Nc1nc(Cc2ccccc2)cs1 | 16.1% |
| O=[N+]([O-])c1cc([N+](=O)[O-])c(/C=C/c2ccccc2Cl)cc1/C=C/c1ccccc1Cl | 15.8% |
| CC(=O)Oc1cccc2c1C(=O)C1CC(O)C3(C=O)OC(C)(C)OC2(C)C13 (stereo not given) | 5.95% |
| C#CC(C)(CC)OC(C)=O (stereo not given) | 7.6% |
| O=C1NC(=O)C(=CN2C(=O)/C(=C/c3ccc(O)cc3)SC2=S)C(=O)N1 | 23.1% |
| O=C(c1ccccc1)c1cc[n+]([O-])cc1 | -18% |
| COc1c(NC(=O)c2ccc(C(=O)Nc3cccc([N+](=O)[O-])c3OC)cc2)cccc1[N+](=O)[O-] | -9% |
